Test results taken from PubChem BioAssay (NCATS).
Records with an inconclusive call do not appear. Where a call stands in place of a potency, no number is given. The source made the active and inactive calls. Calls come from the whole dose curve; as a rule, active = well fitted curve in the direction sought with a large enough effect; inconclusive = small, poorly fitted or top-dose-only effect, or another doubt; inactive = no such curve, though single readings can be large; an effect the other way counts as inactive or inconclusive. Where a SMILES comes first, the peptide text is derived from it. [ ]: non-standard residue; d: D form. Ala(indol-2-yl) = N[C@@H](Cc1cc2ccccc2[nH]1)C(=O)O; Aib = CC(C)(N)C(=O)O

Test system: not listed separately
Test: Primary fluorescence-based thiol-reactive (MSTI) qHTS assay for identification of artifact compounds. (AID 1845221); note: nearly all actives have a fitted effect of over 65% in size; note: potency is the fitted concentration of half-maximal effect;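 for activity change, negative = thiol reactive: thiol-reactive compounds lower the probe fluorescence signal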
Conditions: MSTI thiol-reactivity probe, 1 h; series mostly up to 53.8 µM
Method in brief: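 One-hour, room-temperature, dark incubation of compound with 4 uM MSTI in PBS (pH 7.4, 2% DMSO) precedes a fluorescence read at 525 nm excitation, 598 nm emission; Hill-equation fitting yields concentration-response values.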

| Compound | activity change, negative = thiol reactive | Potency |
| --- | --- | --- |
| COC1CC(O[C@H]2CC[C@]3(C=O)C4CC[C@]5(C)[C@@H](C6=CC(=O)OC6)CC[C@]5(O)[C@@H]4CC[C@@H]3C2)OC(C)C1O[C@@H]1O[C@H](CO)[C@@H](O[C@@H]2O[C@H](CO)[C@@H](O)[C@H](O)[C@H]2O)[C@H](O)[C@H]1O (stereo not given in full) | -23.5% [at 11.5 µM] (inactive) |  |
| CO[C@@H]1C[C@H](O[C@H]2CC[C@@]3(C)C(CCC4C3CC[C@]3(C)[C@@H](C5=CC(=O)OC5)[C@@H](OC(C)=O)CC43O)C2)O[C@H](C)[C@@H]1O[C@H]1O[C@H](CO[C@@H]2O[C@H](CO)[C@@H](O)[C@H](O)[C@H]2O)[C@@H](O)[C@H](O)[C@H]1O (stereo not given in full) | 43.8% [at 11.5 µM] (inactive) |  |
| CC(=O)O[C@@H]1[C@@H](O)[C@H]2O[C@@H]3C=C(C)[C@@H](O)C[C@]3(CO)[C@]1(C)[C@]21CO1 |  | inactive |
| CO[C@H]1C[C@H](O[C@H]2CC[C@@]3(C)C(=CCC4C3CC[C@]3(C)[C@@H](C5=CC(=O)OC5)CC[C@]43O)C2)O[C@@H](C)[C@@H]1O[C@@H]1O[C@H](CO[C@@H]2O[C@H](CO)[C@@H](O)[C@H](O)[C@H]2O)[C@@H](O)[C@H](O)[C@H]1O (stereo not given in full) | 94.1% [at 11.5 µM] (inactive) |  |
| C=C1[C@@H](C)[C@H]2[C@H](Cc3ccccc3)NC(=O)[C@]23[C@H](OC(C)=O)/C=C/[C@](C)(O)C(=O)[C@@H](C)C/C=C/[C@H]3[C@@H]1O |  | inactive |
| c1cncc(OC[C@@H]2CCN2)c1 |  | inactive |
| CC(=O)OC[C@]12C[C@H](OC(=O)CC(C)C)C(C)=C[C@H]1O[C@@H]1[C@H](O)C[C@@]2(C)[C@]12CO2 |  | inactive |
| CNc1ccc2oc(C[C@H]3O[C@@]4(CC[C@H]3C)O[C@H](C(C)C(=O)c3ccc[nH]3)[C@H](C)C[C@H]4C)nc2c1C(=O)O (stereo not given in full) |  | 2.38 µM (active) |
| C[N@@+]1(CC2CC2)CC[C@]23c4c5ccc(O)c4O[C@H]2C(=O)CC[C@@]3(O)[C@H]1C5 |  | inactive |
| CC(=O)OC[C@]12C[C@H](OC(=O)CC(C)C)C(C)=C[C@H]1O[C@@H]1[C@H](O)[C@@H](O)[C@@]2(C)[C@]12CO2 |  | inactive |
| CC(C)(NC(=O)[C@@H](N)Cc1ccc(O)cc1)C(=O)N[C@@H](Cc1cc2ccccc2[nH]1)C(=O)N[C@@H](Cc1ccccc1)C(=O)O (H-Y[Aib][Ala(indol-2-yl)]F-OH) | 54.2% [at 11.5 µM] (inactive) |  |
| C[C@]12CC[C@H](O)C[C@H]1CC[C@@H]1[C@@H]2[C@H](O)C(=O)[C@]2(C)[C@@H](c3ccc(=O)oc3)CC[C@]12O |  | inactive |
| CC(=O)OC[C@]12C[C@H](OC(=O)CC(C)C)C(C)=C[C@H]1O[C@@H]1[C@H](O)[C@@H](OC(C)=O)[C@@]2(C)[C@@]12CO2 |  | inactive |
| CC1=C[C@H]2O[C@@H]3C[C@H]4OC(=O)/C=C/C=C/C(=O)OCC/C(C)=C/C(=O)OC[C@@]2(CC1)[C@]4(C)[C@]31CO1 |  | inactive |
| C=C(CO)C(=O)O[C@H]1CC(=C)[C@@H]2C[C@H](O)C(=C)[C@@H]2[C@H]2OC(=O)C(=C)[C@@H]21 |  | inactive |
| CC1CCCC(=O)CCC/C=C/c2cc(O)cc(O)c2C(=O)O1 (stereo not given) |  | 14.7 µM (active) |
| O=C(OC[C@H]1O[C@@H](Oc2ccc(O)cc2CO)[C@H](O)[C@@H](O)[C@@H]1O)c1ccccc1 |  | 3.67 µM (active) |
| CC[C@@]1(O)C(=O)OCc2c1cc1n(c2=O)Cc2cc3c(OC)cccc3nc2-1 |  | inactive |
| CC(=O)OC[C@]12C[C@H](O)C(C)=C[C@H]1O[C@@H]1[C@H](O)[C@@H](O)[C@@]2(C)[C@]12CO2 |  | inactive |
| CC(=O)OC[C@]12C[C@H](O)C(C)=C[C@H]1O[C@@H]1[C@H](O)[C@@H](OC(C)=O)[C@@]2(C)[C@]12CO2 |  | inactive |
| CO[C@H]1[C@H](O)[C@H](O[C@H]2CC[C@]3(C=O)C4CC[C@]5(C)[C@H](C6=CC(=O)OC6)CC[C@]5(O)C4CC[C@@H]3C2)O[C@@H](C)[C@@H]1O (stereo not given in full) |  | inactive |
| C[C@H]1O[C@@H](n2cnc3c(N)ncnc32)C[C@@H]1O |  | inactive |
| CO[C@H]1[C@@H](O)[C@@H](C)O[C@@H](O[C@@H]2C=C3C(OC(C)=O)CC4(O)C(CC[C@]5(C)[C@@H](C6=CC(=O)OC6)CC[C@]45O)[C@@]3(C)CC2)[C@@H]1O (stereo not given in full) |  | inactive |

Test system: Nanoluciferase (engineered Oplophorus gracilirostris luciferase)
Test: Primary Nanoluciferase (NLuc) qHTS assay for identification of artifact compounds. (AID 1845222);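 note: NLuc secreted into diluted conditioned medium of S16 cells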
Conditions: NLuc-conditioned medium, Nano-Glo luminescence, 5 min; series mostly up to 54.1 µM
Method in brief: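 Using secreted nanoluciferase in S16 culture medium (0.22 um filtered, 1:55 dilution), compounds were preincubated 15 min at RT. Signal was generated with Nano-Glo reagent (1:100) over 5 min.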

| Compound | Potency | activity, negative = inhibition |
| --- | --- | --- |
| COC1CC(O[C@H]2CC[C@]3(C)C4CC[C@]5(C)[C@@H](C6=CC(=O)OC6)[C@@H](OC(C)=O)C[C@]5(O)C4CC[C@@H]3C2)OC(C)C1O (stereo not given in full) | inactive |  |
| CC1=CC2OC3[C@H](O)C[C@@](C)([C@]34CO4)[C@@]2(CO)[C@H](O)C1=O (stereo not given in full) | inactive |  |
| C=C1[C@@H](C)[C@H]2[C@H](Cc3ccccc3)NC(=O)[C@]23OC(=O)/C=C/C(=O)CCC[C@@H](C)C/C=C/[C@H]3[C@@H]1O | inactive |  |
| CC(C)(C)[C@]1(O)C[C@@H]2OC(=O)C[C@@]23C(=O)O[C@@H]2OC(=O)[C@@H](O)[C@]213 | inactive |  |
| C[C@H]1C/C=C/[C@H]2[C@@H]3O[C@]3(C)[C@@H](C)[C@H]3[C@H](Cc4ccccc4)NC(=O)[C@]32OC(=O)O/C=C/[C@@](C)(O)C1=O | inactive |  |
| CNC(=O)c1cc(C#N)cc(C)c1NC(=O)c1cc(Br)nn1-c1ncccc1Cl | inactive |  |
| OCc1nnc2n1-c1ccc(Cl)cc1C(c1ccccc1Cl)=NC2 | inactive |  |
| CN[C@@H]1C[C@H]2O[C@@](C)([C@@H]1OC)n1c3ccccc3c3c4c(c5c6ccccc6n2c5c31)C(=O)NC4 | inactive |  |
| COC1CC(O[C@H]2CC[C@]3(C=O)C4CC[C@]5(C)[C@@H](C6=CC(=O)OC6)CC[C@]5(O)[C@@H]4CC[C@@H]3C2)OC(C)C1O[C@@H]1O[C@H](CO)[C@@H](O[C@@H]2O[C@H](CO)[C@@H](O)[C@H](O)[C@H]2O)[C@H](O)[C@H]1O (stereo not given in full) |  | 1.46% [at 11.6 µM] (inactive) |
| CC[C@@H]1C[C@H]2CC[C@H](O2)[C@H](C)C(=O)O[C@@H](C)C[C@@H]2CC[C@@H](O2)[C@@H](C)C(=O)O[C@H](CC)C[C@H]2CC[C@H](O2)[C@H](C)C(=O)O[C@@H](C)C[C@@H]2CC[C@@H](O2)[C@@H](C)C(=O)O1 | inactive |  |
| CO[C@@H]1C[C@H](O[C@H]2CC[C@@]3(C)C(CCC4C3CC[C@]3(C)[C@@H](C5=CC(=O)OC5)[C@@H](OC(C)=O)CC43O)C2)O[C@H](C)[C@@H]1O[C@H]1O[C@H](CO[C@@H]2O[C@H](CO)[C@@H](O)[C@H](O)[C@H]2O)[C@@H](O)[C@H](O)[C@H]1O (stereo not given in full) |  | 1.29% [at 11.6 µM] (inactive) |
| CC(=O)O[C@@H]1[C@@H](O)[C@H]2O[C@@H]3C=C(C)[C@@H](O)C[C@]3(CO)[C@]1(C)[C@]21CO1 | inactive |  |
| CO[C@H]1C[C@H](O[C@H]2CC[C@@]3(C)C(=CCC4C3CC[C@]3(C)[C@@H](C5=CC(=O)OC5)CC[C@]43O)C2)O[C@@H](C)[C@@H]1O[C@@H]1O[C@H](CO[C@@H]2O[C@H](CO)[C@@H](O)[C@H](O)[C@H]2O)[C@@H](O)[C@H](O)[C@H]1O (stereo not given in full) |  | 3.27% [at 11.6 µM] (inactive) |
| C=C1[C@@H](C)[C@H]2[C@H](Cc3ccccc3)NC(=O)[C@]23[C@H](OC(C)=O)/C=C/[C@](C)(O)C(=O)[C@@H](C)C/C=C/[C@H]3[C@@H]1O | inactive |  |
| c1cncc(OC[C@@H]2CCN2)c1 | inactive |  |
| CC(=O)OC[C@]12C[C@H](OC(=O)CC(C)C)C(C)=C[C@H]1O[C@@H]1[C@H](O)C[C@@]2(C)[C@]12CO2 | inactive |  |

| Compound | Potency | activity, negative = inhibition |
| --- | --- | --- |
| CNc1ccc2oc(C[C@H]3O[C@@]4(CC[C@H]3C)O[C@H](C(C)C(=O)c3ccc[nH]3)[C@H](C)C[C@H]4C)nc2c1C(=O)O (stereo not given in full) | inactive |  |
| C[N@@+]1(CC2CC2)CC[C@]23c4c5ccc(O)c4O[C@H]2C(=O)CC[C@@]3(O)[C@H]1C5 | inactive |  |
| COc1ccc2c3c([nH]c2c1)C(C=C(C)C)N1C(=O)C2CCCN2C(=O)C1C3 (stereo not given) | inactive |  |
| CC(=O)OC[C@]12C[C@H](OC(=O)CC(C)C)C(C)=C[C@H]1O[C@@H]1[C@H](O)[C@@H](O)[C@@]2(C)[C@]12CO2 | inactive |  |
| CC(C)(NC(=O)[C@@H](N)Cc1ccc(O)cc1)C(=O)N[C@@H](Cc1cc2ccccc2[nH]1)C(=O)N[C@@H](Cc1ccccc1)C(=O)O (H-Y[Aib][Ala(indol-2-yl)]F-OH) |  | 2.82% [at 11.6 µM] (inactive) |
| C[C@]12CC[C@H](O)C[C@H]1CC[C@@H]1[C@@H]2[C@H](O)C(=O)[C@]2(C)[C@@H](c3ccc(=O)oc3)CC[C@]12O | inactive |  |
| CC[C@H]1C2CC3[C@@H]4N(C)c5ccccc5[C@]45C[C@@H]([C@H]2[C@H]5O)N3[C@@H]1O | inactive |  |
| C=C(CO)C(=O)O[C@H]1CC(=C)[C@@H]2C[C@H](O)C(=C)[C@@H]2[C@H]2OC(=O)C(=C)[C@@H]21 | inactive |  |
| CC1CCCC(=O)CCC/C=C/c2cc(O)cc(O)c2C(=O)O1 (stereo not given) | inactive |  |
| O=C(OC[C@H]1O[C@@H](Oc2ccc(O)cc2CO)[C@H](O)[C@@H](O)[C@@H]1O)c1ccccc1 | inactive |  |
| CC[C@@]1(O)C(=O)OCc2c1cc1n(c2=O)Cc2cc3c(OC)cccc3nc2-1 | inactive |  |
| CC(=O)OC[C@]12C[C@H](O)C(C)=C[C@H]1O[C@@H]1[C@H](O)[C@@H](O)[C@@]2(C)[C@]12CO2 | inactive |  |
| CC[C@H]1C[C@@H]2CC[C@@H](O2)[C@@H](C)C(=O)O[C@H](CC)C[C@H]2CC[C@H](O2)[C@H](C)C(=O)O[C@@H](C)C[C@@H]2CC[C@@H](O2)[C@@H](C)C(=O)O[C@H](CC)C[C@H]2CC[C@H](O2)[C@H](C)C(=O)O1 | inactive |  |
| C[C@H]1O[C@@H](n2cnc3c(N)ncnc32)C[C@@H]1O | inactive |  |
| CO[C@H]1[C@@H](O)[C@@H](C)O[C@@H](O[C@@H]2C=C3C(OC(C)=O)CC4(O)C(CC[C@]5(C)[C@@H](C6=CC(=O)OC6)CC[C@]45O)[C@@]3(C)CC2)[C@@H]1O (stereo not given in full) | inactive |  |
| CN(C)c1cc2c(cc1Sc1nc3c(N)nccc3n1CCNCC(C)(C)C)OCO2 | inactive |  |
